Experimental data taken from PubChem BioAssay AID1813 (Broad Institute, 2009).
The whole screen tested about 300,000 compounds, of which about 2,500 (0.83%) were called active. For the sample, actives were picked, then their nearest neighbours and some compounds at random. A number with no mark means an inactive call. No stated cut-off is given here; in the data, active means inhibition above about 60%; inconclusive means no clear call, values can overlap the other calls; inactive means below that.

experiment: 5' untranslated region of α-synuclein, MLPCN primary screen (AID 1813); settings: alpha-synuclein 5'UTR reporter, inhibitor activity; active compounds read high; tested at 7.5 µM;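 further: H4 neuroglioblastoma cells stably carrying SNCA 5'UTR luciferase fusion; 0% = DMSO wells and 100% = positive control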

Structure (SMILES) | inhibition
Cc1cc(OC(=O)c2ccccc2Cl)ccc1N1C(=O)CCC1=O | -3.87%
CC(=O)Nc1ccc(N2C(=O)C3C4CC(=O)C(c5ccccc54)C3C2=O)cc1 (stereo not given) | 17.3%
COc1cccc(C(=O)n2ccc(-c3cccs3)n2)c1 | 2.56%
NS(=O)(=O)c1cccnc1Nc1cccc(Cl)c1 | -2.47%
CCOC(=O)c1cnc(-n2nc(C)cc2C)nc1Nc1cccc(C(C)=O)c1 | 17.6%
Cc1ccc(S(=O)(=O)N/N=C(\c2ccccc2)C2CC2)cc1 | -11.6%
COc1cccc(/C=C/c2ccc3ccccc3n2)c1OC(C)=O | 83.1% (active)
CSCc1nnc(NC(=O)c2ccc(S(=O)(=O)N3CCCCC3C)cc2)o1 (stereo not given) | 14.5%
COC(=O)c1sccc1NC(=O)COc1ccc(Cl)cc1 | -35.3%
COc1cc(OC)cc(C(=O)NC2CCN(C(=O)N3c4ccccc4Sc4ccccc43)CC2)c1 | 47.3%
CCN(CC)c1ccc(/C=N/NC(=O)c2cnccn2)c(O)c1 | 72.3% (active)
Oc1ccc(/C=N/Nc2ccc(C(F)(F)F)cn2)cc1O | -195%
CCOC(=O)N1CCN(S(=O)(=O)c2ccc(OC)cc2)CC1 | 4.08%
Oc1c(Cl)cc(Cl)c(Cl)c1Cc1c(O)c(Cl)cc(Cl)c1Cl | 77.3% (active)
CCN(CC)c1ccc(/C=N/NC(=O)CNC(=O)c2cccnc2)cc1 | 5.51%
C=CCNC(=S)NNc1ncnc2sc3c(c12)CC(C)(C)OC3 | 5.75%
CCOC(=O)c1c(NC(=O)c2ccc(S(=O)(=O)N(C)CC3CCCO3)cc2)sc2c1CC(C)(C)NC2(C)C (stereo not given) | 0.581%
CC(=O)Nc1nonc1-c1nc2ccccc2n1Cc1ccccn1 | 19%
CN1CCCC(OC(=O)COc2ccc(Br)cc2)C1 (stereo not given) | 4.45%
CSc1nc(N(C)NC(=O)c2cccc(C)c2)c2ccccc2n1 | 114% (active)
Cc1nc(N2CCCCC2)sc1C=O | 10.9%
CCC(C)Cn1c(O)cc2nn(-c3nc4ccccc4s3)c(=O)c-2c1C (stereo not given) | 97.8% (active)
O=C(NCCN1C(=O)C2C3C=CC(C3)C2C1=O)Nc1ccccn1 (stereo not given) | -5.4%
CCCCN(C)CCNC(=O)CSCc1ccc(C)cc1 | 0.318%

Structure (SMILES) | inhibition
COc1ccc(NC(=O)/C(Cl)=C(/Cl)S(=O)Cc2ccc(C)cc2)cn1 (stereo not given) | 106% (active)
Nc1nonc1-n1nnc(C(=O)N/N=C/c2cc(Br)ccc2O)c1CSC1=NCCS1 | 94.1% (active)
Cc1ccc(S(=O)(=O)CCC(=O)Nc2nnc(CC(C)C)s2)cc1 | -17%
CN1CCN(C2Cc3ccc(Cl)cc3Sc3ccc(F)cc32)CC1 (stereo not given) | 104% (active)
CC(=O)N1C(C)c2ccccc2C(C)(C)CC12CCCCC2 (stereo not given) | -9.23%
O=C1[C@H]2[C@@H](c3ccc(F)cc3)N3C(=O)N(c4ccc(C(F)(F)F)cc4)C(=O)[C@@]3(Cc3ccccc3)[C@H]2C(=O)N1C1CCCCC1 | -4.59%
CCCCOc1ccc(C(=O)NN2CCN(C)CC2)cc1 | 1.5%
CSc1nnc(NC(=O)c2nc(S(=O)(=O)Cc3ccc(C)cc3)ncc2Cl)s1 | -15.6%
CCOc1ccc2c(c1)c(=O)c(S(=O)(=O)c1ccc(C)cc1)cn2CC | 13%
COc1ccc(NC(=O)Cn2ncn3c(cc4ccccc43)c2=O)c(OC)c1OC | 30%
O=C(N/N=C/c1ccoc1)c1ccc(Cl)cc1Cl | -0.701%
O=c1cc(-c2ccccc2)[nH]c2cc(F)ccc12 | 93.3% (active)
O=C(NN1C(=O)C2C(C1=O)C1C=CC2C12CC2)c1ccccc1Cl (stereo not given) | 12.2%
O=[n+]1c2c(n([O-])c3cc(Br)ccc31)CCC2 | 10.3%
CSc1nc(-c2ccccc2)nc(C(Cl)Cl)n1 | 114% (active)
N#Cc1cnn2cc(CCN3CCOCC3)c(-c3ccc(F)cc3)nc12 | 17%
CCCc1nc(N2CCN(C)CC2)c2sc(=S)n(-c3ccccc3)c2n1 | 2.12%
CC(=O)Nc1ccc(S(=O)(=O)NC2Cc3ccccc3C2)cc1 | -6.02%
Nc1nc(Nc2ccccc2F)nc(NC2CCCCC2)c1[N+](=O)[O-] | 30.2%
Cc1cc(C(F)F)nn1CC(=O)NC1CCCCCC1 | -7.74%
Cc1ccc(OCC(=O)Nc2ccccc2Sc2ccc(Cl)cc2)c([N+](=O)[O-])n1 | 4.28%
O=C(NC(Nc1nc2ccc([N+](=O)[O-])cc2s1)(C(F)(F)F)C(F)(F)F)c1ccccc1 | 94.1% (active)
O=C(C1CCCO1)N1CCC(c2nc3ccccc3[nH]2)CC1 (stereo not given) | -15.4%
Cc1cc(Nc2cc(N3CCN(C)CC3)nc(Sc3ccc(NC(=O)C4CC4)cc3)n2)n[nH]1 | -50.9%

Structure (SMILES) | inhibition
Cc1c(Cl)c([N+](=O)[O-])nn1Cc1ccc(C(=O)N/N=C\c2cc(Cl)ccc2O)o1 | 81.2% (active)
O=c1c2cc(-c3ccccc3)sc2nc2n1N=C(c1cccs1)CS2 | -105%
Nc1ccc2nn(-c3ccc(Cl)cc3)nc2c1 | -27.3%
CCOC(=O)c1ccc(NC(=O)c2c(N)n(C)c(=O)[nH]c2=O)cc1 | -15.4%
Cc1cccc(-c2nc(Nc3ccc(O)cc3)c3ccccc3n2)c1 | 2.9%
COC(=O)c1sc(NC(=O)c2ccc(OC)cc2OC)nc1C | 101% (active)
CN(CC(=O)Nc1c(Cl)cccc1Cl)C(=O)c1ccncc1 | 8.69%
CCOc1ccc2nc(N(CCN(C)C)C(=O)c3ccc4ccccc4c3)sc2c1 | -8.13%
CCC(C)(C)c1ccc(Oc2ccc(NC(=O)COC(=O)C3=COCCO3)cc2)cc1 | 90.6% (active)
O=C(CCN1C(=O)c2ccncc2C1=O)Nc1cc(F)ccc1F | 10.3%
Cc1cc(C(=O)CCl)c(C)n1CC1COc2ccccc2O1 (stereo not given) | 21.1%
CCOC(=O)c1cnc(-n2nc(C)cc2C)nc1NNc1cc(C)nc(-c2ccccc2)n1 | 105% (active)
CC(C)(C)c1ccc(C(=O)NCc2ccco2)cc1 | -180%
Cc1ccc(NC(=O)Cn2nnc(C(=O)NCc3ccco3)c2N)c(C)c1 | -2.22%
COCC(=O)N=Nc1c(O)[nH]c2ccccc12 | 3.62%
O=C(NCc1cccnc1)C12CC3CC(CC(C3)C1)C2 | 16.2%
COC(=O)Cc1[nH]n(-c2nc3ccccc3s2)c(=O)c1C(C)=Nc1ccc(OC)cc1 | 68.9% (active)
Cc1ccc(-n2c(O)c(C=Nc3ccc(S(=O)(=O)Nc4ncccn4)cc3)c3ccccc3c2=O)cc1C | 13.1%
C=CCn1c(C)cc(C2=NNC(=NCC)SC2)c1C | 105% (active)
CCN(CC)CCNCc1ccc(OCc2ccc(Cl)nc2)c(OC)c1 | -27.5%
COc1ccc(S(=O)(=O)NCC(c2ccc(C)cc2)N2CCN(C)CC2)cc1OC (stereo not given) | -8.67%
Cc1cccn2c(=O)c3cc(C(=O)NCC4CCCO4)c(=N)n(Cc4ccc(F)cc4)c3nc12 (stereo not given) | 9.52%
COc1ccc2c(c1)cc1n2CCN=C1NN | -27.8%
O=C(/C=C/c1cccc([N+](=O)[O-])c1)N1CCN(Cc2ccccc2)CC1 | -15.7%

Structure (SMILES) | inhibition
CCCNC(=O)N1CCN(C(=O)NCCC)CC1 | 8.45%
Cc1onc(-c2ccccc2Cl)c1C(=O)OCC(=O)c1ccccc1 | 12.5%
CCCc1cc(=O)[nH]c(SCC(=O)c2cc(C)n(CCC)c2C)n1 | 23.4%
CC(=O)Nc1ccc(NC(=O)CCCNC(=O)c2ccc(Cl)cc2)cc1 | 19.3%
Cc1ccc(S(=O)(=O)N2CCCCC2)cc1C(=O)N(C)CC(=O)Nc1cccc(F)c1 | 11%
COc1ccc(/C=C/c2noc(-c3ccccc3OC(C)=O)n2)cc1 | -34.8%
O=C(NCCN1CCOCC1)c1ccc(/C=C2\Sc3ccccc3N(Cc3ccc(F)cc3)C2=O)cc1 | 14%
Cc1ccc(SCc2c(C(=O)N/N=C/c3cccnc3)nnn2-c2nonc2N)cc1 | -2.9%
CCc1ccc2nc(N(CCCN(C)C)C(=O)c3ccc4c(c3)OCCO4)sc2c1 | -34.6%
COc1ccc2nc(N3CCCC(O)C3)c(C#N)cc2c1 (stereo not given) | -114%
CC(=O)N1c2ccc(S(=O)(=O)N3CCCC(C(=O)Nc4cccc(F)c4)C3)cc2CC1C (stereo not given) | 4.33%
c1ccc(NCc2cccc3ccccc23)nc1 | 19.1%
CCCOc1ccc(C(=O)CCC(=O)OC(C)C(=O)Nc2ccc(NC(C)=O)cc2)cc1 (stereo not given) | -18.6%
Cc1ccc2nc(-c3ccc(SCC(=O)Nc4cc(C)on4)nc3)[nH]c2c1 | -160%
COc1cc2c(cc1OC)C(C)N(S(=O)(=O)c1cnc(Cl)c(Cl)c1)CC2 (stereo not given) | 36.4%
Cc1cccnc1NC(=O)c1cccc(S(=O)(=O)N2CCN(c3ccc(F)cc3)CC2)c1 | 26.9%
CC(C)S(=O)(=O)c1csc(NC(=O)Nc2ccc(Cl)cc2)c1Cl | -49.4%
CCN1CCN(CC(=O)c2cc(OC)c(OC)c(OC)c2)CC1 | -44%
CC1=NNC(=O)C1Cc1c(Cl)cccc1Cl (stereo not given) | 27%
CN(NC(=O)c1ccccc1F)c1nc(C(F)(F)F)nc2ccccc12 | 39.8%
Cc1ccc(CS(=O)(=O)c2ncc(Cl)c(C(=O)Nc3nnc(C)s3)n2)cc1 | -37.4%
CCN1CCN(C(c2cccnc2)c2cc(Cl)c3cccnc3c2O)CC1 (stereo not given) | -29.1%
CCOC(=O)c1sc(C)c2c1NC(C)(c1cccc3ccccc13)NC2=O (stereo not given) | 31.1%
